From PubChem BioAssay (NCATS)
Results filed as inconclusive are left out. Calls of active or inactive are those of the source. Calls come from the whole dose curve; as a rule, active = well fitted curve in the direction sought with a large enough effect; inconclusive = small, poorly fitted or top-dose-only effect, or another doubt; inactive = no such curve, though single readings can be large; an effect the other way counts as inactive or inconclusive.

Legend:
[1] = Quantitative High-Throughput drug screen in 47 multiple myeloma cell lines against the NCATS MIPE library collection: Karpas25_ECACC cell viability assay (AID 1918968; note: nearly all actives have a fitted effect of over 35% in size)
Procedure, shortened: (§1)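 We plated 500 myeloma cells per well, pinned in MIPE 4.0 compounds, and incubated for 48 hours at 37C. ATP was then quantified with CellTiter-Glo, with DMSO and media-only wells defining 100% and 0%.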

[2] = Quantitative High-Throughput drug screen in 47 multiple myeloma cell lines against the NCATS MIPE library collection: KMS27_JCRB cell viability assay (AID 1918970); note: nearly all actives have a fitted effect of over 30% in size
Procedure, shortened: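 KMS27_JCRB myeloma cells, 500 per well, exposed 48 h at 37 C, 5% CO2 to MIPE 4.0 compounds. Viability from ATP by CellTiter-Glo luminescence, normalized to DMSO (100%) and medium-only (0%) wells.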

[3] = Quantitative High-Throughput drug screen in 47 multiple myeloma cell lines against the NCATS MIPE library collection: KMS12BM_JCRB cell viability assay (AID 1918971); note: nearly all actives have a fitted effect of over 35% in size
Procedure, shortened: (§2)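 Viability readout: CellTiter-Glo luminescence following 5 min room-temperature incubation with reagent. Prior exposure: 48 h, 37C, humidified 5% CO2, 500 cells per well.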

[4] = Quantitative High-Throughput drug screen in 47 multiple myeloma cell lines against the NCATS MIPE library collection: KMS12PE_JCRB cell viability assay (AID 1918972); note: nearly all actives have a fitted effect of over 30% in size
Procedure, shortened: as §2

[5] = Quantitative High-Throughput drug screen in 47 multiple myeloma cell lines against the NCATS MIPE library collection: KMS20_JCRB cell viability assay (AID 1918973); note: nearly all actives have a fitted effect of over 45% in size
Procedure, shortened: as §1

[6] = Quantitative High-Throughput drug screen in 47 multiple myeloma cell lines against the NCATS MIPE library collection: KMS21BM_JCRB cell viability assay (AID 1918974); conditions: ATP luminescence, 48 h; viability: at 45.8 µM (top of the series) unless noted
Procedure, shortened: as §1

[7] = Quantitative High-Throughput drug screen in 47 multiple myeloma cell lines against the NCATS MIPE library collection: KMS26_JCRB cell viability assay (AID 1918975); note: nearly all actives have a fitted effect of over 45% in size
Procedure, shortened: as §2

[8] = Quantitative High-Throughput drug screen in 47 multiple myeloma cell lines against the NCATS MIPE library collection: MMM1_PLB cell viability assay (AID 1918976); note: nearly all actives have a fitted effect of over 35% in size
Procedure, shortened: (§3)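 Cells were exposed to library compounds for 48 hours, after which ATP was measured by CellTiter-Glo. Signal was taken as median relative luminescence units.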

[9] = Quantitative High-Throughput drug screen in 47 multiple myeloma cell lines against the NCATS MIPE library collection: NCIH929_DSMZ cell viability assay (AID 1918978); note: nearly all actives have a fitted effect of over 35% in size
Procedure, shortened: as §3

[10] = Quantitative High-Throughput drug screen in 47 multiple myeloma cell lines against the NCATS MIPE library collection: KMS28PE_JCRB cell viability assay (AID 1918983); note: nearly all actives have a fitted effect of over 35% in size
Procedure, shortened: as §3

[11] = Quantitative High-Throughput drug screen in 47 multiple myeloma cell lines against the NCATS MIPE library collection: L363_DSMZ cell viability assay (AID 1918984); note: nearly all actives have a fitted effect of over 40% in size
Procedure, shortened: as §3

[12] = Quantitative High-Throughput drug screen in 47 multiple myeloma cell lines against the NCATS MIPE library collection: KMS34_JCRB cell viability assay (AID 1918985); note: nearly all actives have a fitted effect of over 40% in size
Procedure, shortened: as §3

[13] = Quantitative High-Throughput drug screen in 47 multiple myeloma cell lines against the NCATS MIPE library collection: OCIMY5_PLB cell viability assay (AID 1918988); note: nearly all actives have a fitted effect of over 65% in size
Procedure, shortened: as §3

[14] = Quantitative High-Throughput drug screen in 47 multiple myeloma cell lines against the NCATS MIPE library collection: MOLP8_DSMZ cell viability assay (AID 1918977); note: nearly all actives have a fitted effect of over 45% in size
Procedure, shortened: as §3

[15] = Quantitative High-Throughput drug screen in 47 multiple myeloma cell lines against the NCATS MIPE library collection: OCIMY1_PLB cell viability assay (AID 1918979); note: nearly all actives have a fitted effect of over 35% in size
Procedure, shortened: as §3

[16] = Quantitative High-Throughput drug screen in 47 multiple myeloma cell lines against the NCATS MIPE library collection: LP1_DSMZ cell viability assay (AID 1918982); note: nearly all actives have a fitted effect of over 35% in size
Procedure, shortened: as §3

[17] = Quantitative High-Throughput drug screen in 47 multiple myeloma cell lines against the NCATS MIPE library collection: OCIMY7_PLB cell viability assay (AID 1918987); conditions: OCI-MY7 myeloma viability, CellTiter-Glo ATP, 48 h; viability (% of DMSO): at 45.8 µM (top of the series); note: nearly all actives have a fitted effect of over 65% in size
Procedure, shortened: as §3

[18] = Quantitative High-Throughput drug screen in 47 multiple myeloma cell lines against the NCATS MIPE library collection: MM1S_ATCC cell viability assay (AID 1918980); note: nearly all actives have a fitted effect of over 45% in size
Procedure, shortened: as §3

[19] = Quantitative High-Throughput drug screen in 47 multiple myeloma cell lines against the NCATS MIPE library collection: MM1R_ATCC cell viability assay (AID 1918981); note: nearly all actives have a fitted effect of over 35% in size
Procedure, shortened: as §3

Measured: Potency
Potency is the fitted concentration of half-maximal effect.

Oc1ccc(C2CCN(c3ccnc4ccccc34)CC2)cc1O
active: [1] 7.43 µM | [2] 18.7 µM | [3] 16.6 µM | [4] 18.7 µM | [5] 18.7 µM | [6] 23.5 µM | [7] 18.7 µM | [8] 9.35 µM | [9] 18.7 µM | [10] 16.6 µM | [11] 18.7 µM | [12] 16.6 µM | [13] 14.8 µM

NS(=O)(=O)c1ccc(NC2=CC(=O)c3ccccc3C2=O)cc1
inactive: [3] | [14] | [15] | [10]
active: [1] 0.833 µM | [2] 1.32 µM | [4] 0.526 µM | [7] 3.72 µM | [9] 26.4 µM | [16] 2.35 µM | [11] 1.66 µM | [17] 2.09 µM | [13] 4.69 µM

CC1(C)CCC2=C(O1)c1ccccc1C(=O)C2=O
active: [1] 5.9 µM | [2] 3.32 µM | [3] 20.9 µM | [4] 5.9 µM | [7] 18.7 µM | [8] 2.64 µM | [14] 20.9 µM | [18] 26.4 µM | [16] 20.9 µM | [12] 13.2 µM | [17] 3.32 µM | [13] 18.7 µM

CC#CCn1c(N2CCC[C@@H](N)C2)nc2c1c(=O)n(Cc1nc(C)c3ccccc3n1)c(=O)n2C
inactive: [2] | [4] | [7] | [14] | [15] | [16] | [10]
active: [1] 14.8 µM | [18] 20.9 µM | [12] 4.18 µM | [13] 26.4 µM

COc1cc2ncnc(-n3nc(-c4ccccn4)nc3N)c2cc1OC
inactive: [16]
active: [1] 0.743 µM | [2] 0.0935 µM | [3] 7.43 µM | [4] 1.32 µM | [7] 14.8 µM | [8] 4.18 µM | [9] 4.18 µM | [18] 20.9 µM | [10] 11.8 µM | [11] 0.662 µM | [17] 1.66 µM | [13] 5.26 µM

CCCCCNC(=O)N1CCC(CN(Cc2ccc(Cl)cc2)Cc2ccc([N+](=O)[O-])s2)C1 (stereo unspecified)
active: [1] 20.9 µM | [2] 20.9 µM | [3] 23.5 µM | [4] 18.7 µM | [7] 23.5 µM | [8] 20.9 µM | [14] 18.7 µM | [19] 14.8 µM | [16] 29.6 µM | [10] 20.9 µM | [11] 20.9 µM | [12] 26.4 µM | [17] 16.6 µM | [13] 23.5 µM

O=c1cc(N2CCOCC2)oc2c(-c3cccc4c3sc3ccccc34)cccc12
active: [1] 4.18 µM | [2] 18.7 µM | [3] 16.6 µM | [4] 11.8 µM | [5] 13.2 µM | [7] 20.9 µM | [8] 20.9 µM | [14] 4.18 µM | [9] 3.72 µM | [10] 14.8 µM | [11] 8.33 µM | [17] 1.18 µM | [13] 20.9 µM

C[C@]12CC[C@@H]3c4ccc(O)cc4C[C@@H](CCCCCCCCCS(=O)CCCC(F)(F)C(F)(F)F)[C@H]3[C@H]1CC[C@H]2O (stereo partly specified)
inactive: [1] | [2] | [7] | [14] | [15] | [11]
active: [3] 16.6 µM | [4] 7.43 µM | [8] 18.7 µM | [9] 0.0187 µM | [18] 2.96 µM | [16] 11.8 µM | [17] 5.9 µM | [13] 10.5 µM

CC(C)C(=O)Oc1ccc(CO)cc1[C@H](CCN(C(C)C)C(C)C)c1ccccc1
inactive: [1] | [2] | [4] | [6] | [9] | [18] | [19] | [16]
active: [3] 14.8 µM | [12] 18.7 µM

O=C(Nc1cc(Cl)cc2c1[nH]c1cnccc12)c1cccnc1
active: [1] 5.9 µM | [3] 18.7 µM | [7] 18.7 µM | [8] 11.8 µM | [9] 1.87 µM | [18] 11.8 µM | [10] 16.6 µM | [17] 14.8 µM | [13] 16.6 µM
inactive: [2] | [4] | [15]

Cc1c(O)cccc1C(=O)N[C@@H](CSc1ccccc1)[C@H](O)CN1C[C@H]2CCCC[C@@H]2C[C@@H]1C(=O)NC(C)(C)C
active: [1] 14.8 µM | [2] 16.6 µM | [3] 20.9 µM | [4] 10.5 µM | [7] 29.6 µM | [8] 20.9 µM | [14] 16.6 µM | [9] 23.5 µM | [15] 20.9 µM | [18] 20.9 µM | [19] 18.7 µM | [10] 20.9 µM | [11] 20.9 µM | [12] 18.7 µM | [17] 14.8 µM | [13] 23.5 µM
